We go through 27 compounds from PubChem BioAssay (NCATS).

Assay [1] can be described thus: P-glycoprotein substrates identified in KB-3-1 adenocarcinoma cell line, qHTS therapeutic library screen (AID 1346986). Also: nearly all actives have a fitted effect of over 60% in size.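 Also: potency is for cytotoxicity meaning loss of cell viability.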 The method, boiled down:
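KB-3-1 parental cells and P-gp-overexpressing KB-8-5-11 (colchicine omitted during assay) plated at 500 cells/well, dosed in dose-response, incubated 72 h at 37 degree C. CellTiter-Glo luminescence read; KB-8-5-11 also tested with tariquidar.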
(In qHTS, concentration-response curves come from the screen itself.)

Assay [2] can be described thus: P-glycoprotein substrates identified in KB-8-5-11 adenocarcinoma cell line, qHTS therapeutic library screen (AID 1346987). Also: nearly all actives have a fitted effect of over 65% in size. In a few lines:
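KB-8-5-11: colchicine-selected sub-line of KB-3-1 over-expressing P-gp; assay medium lacked colchicine. 72 h drug exposure at 37 degree C, CellTiter-Glo.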

Structures are written as SMILES. Where “and” joins values, the source holds several entries; their conditions need not be identical. Identical values can stand only once. Inconclusive results are not listed. A number with no mark means an inactive call. Calls of active or inactive are those of the source. Calls follow the shape of the dose curve; as a rule, active = well fitted curve in the direction sought with a large enough effect; inconclusive = small, poorly fitted or top-dose-only effect, or another doubt; inactive = no such curve, though single readings can be large; an effect the other way counts as inactive or inconclusive. Where a SMILES comes first, the peptide text is derived from it. The star is where a group is joined. AFC = O=c1cc(C(F)(F)F)c2ccc(N*)cc2o1
Potency is read from the fitted curve at half-maximal effect.

With `CC1C(OC(=O)c2ccccc2)C(O)C2C(C(=O)O)=COC(OC3OC(CO)C(O)C(O)C3O)C12` (centres undefined), the Potency entry in assay [1] and in assay [2] was “inactive” throughout.
As for `CC1=CC2C(CC1OC1OC(CO)C(O)C(O)C1O)C(C)CC(=O)C2C(C)C` (centres undefined), the Potency result in assay [1] and in assay [2] was “inactive” throughout.
For `COc1cc(/C=C/C=O)cc(OC)c1O[C@@H]1O[C@H](CO)[C@@H](O)[C@H](O)[C@H]1O`, the Potency entry in assay [1] and in assay [2] was “inactive” throughout.
For `CCC(O)(C(=O)OCc1ccccc1NC(=O)CCC(=O)O)C(C)O` (centres undefined), the Potency result in assay [1] and in assay [2] was “inactive” each time.
In the case of `O=C(/C=C/c1ccccc1)OC[C@]12O[C@H]1[C@@H](O)[C@@H]1C=CO[C@@H](O[C@@H]3O[C@H](CO)[C@@H](O)[C@H](O)[C@H]3O)[C@@H]12`, the Potency result in assay [1] and in assay [2] was “inactive” throughout.
Turning to `Cn1c(=O)n(-c2ccc(C(C)(C)C#N)cc2)c2c3cc(C#Cc4cccnc4)ccc3ncc21`, the Potency in assay [1] was 126 nM (active); in assay [2], 89.3 nM (active).
The like results for `CC/C=C\CC1C(=O)C=CC1(CCCCCCCC(=O)O)OC(C)=O` (centres undefined) were, in that order, “inactive” and “inactive”.
As for `C=C1CC23CC1CCC2C12OC(=O)C(C)(CCC1O)C2C3C(=O)O` (centres undefined), the Potency result in assay [1] and in assay [2] was “inactive” in each case.
For `CNC(=O)c1cccc(-c2ccc3c(N4CCOC[C@@H]4C)nc(N4CCOC[C@@H]4C)nc3n2)c1`, the Potency in assay [1] is 920 nM (active); in assay [2] it was 366 nM (active) and 580 nM (active).
On to `CC1(C)CC2C=C(C(=O)O)C3COC(=O)C(O)(CO)C23C1` (centres undefined), for which the Potency result in assay [1] and in assay [2] was “inactive” in each case.
As to `CC(=O)N[C@@H](Cc1c[nH]c2ccccc12)C(=O)N[C@@H](CCC(=O)O)C(=O)N[C@@H](Cc1cnc[nH]1)C(=O)N[C@@H](CC(=O)O)C(=O)Nc1ccc2c(C(F)(F)F)cc(=O)oc2c1` (Ac-WEHD-{AFC}), the Potency result in assay [1] and in assay [2] was “inactive” in each case.
Regarding `O=C(O)CCCCCC[C@H]1C(=O)NC(=O)N1CC[C@@H](O)C1CCCCC1`, the Potency result in assay [1] and in assay [2] was “inactive” in each case.
As for `Cc1cc(OCc2nc(-c3ccccc3Cl)cs2)ccc1OCC(=O)O`, the Potency entry in assay [1] and in assay [2] was “inactive” throughout.
With `COc1c2c(c(C)c3c1C(=O)OC3)OC1(C)CC(O)C(C(C)(C)O)C(C)(CCC(=O)O)C1C2` (centres undefined), the Potency entry in assay [1] and in assay [2] was “inactive” each time.
Regarding `CCNC(=O)Nc1ccc(-c2nc3c(c(N4CCOC[C@@H]4C)n2)CCN(c2ncccn2)C3)cc1`, the Potency in assay [1] was 58 nM (active); in assay [2], 259 nM (active).
Taken in the same sequence, the figures for `CC(C)(O)c1ccc2c(c1)C(O)C[C@H]1[C@](C)(C(=O)O)CCC[C@]21C` (some centres undefined) were “inactive” and “inactive”.
The like results for `C=C1C(O)CC2C(C(=O)O)=COC(O[C@@H]3O[C@H](COC(=O)/C=C/c4ccc(O)cc4)[C@@H](O)[C@H](O)[C@H]3O)C12` (some centres undefined) were, in that order, “inactive” and “inactive”.
Taken in the same sequence, the figures for `C=C1C[C@]23C[C@H]1CC[C@H]2[C@@]1(C)CCC[C@@]2(C)C(=O)O[C@@H]([C@@H]3O)[C@@H]12` were “inactive” and “inactive”.
Take `CC(=O)O[C@H]1[C@H](O[C@H]2[C@@H]3C=CO[C@@H](O[C@@H]4O[C@H](CO)[C@@H](O)[C@H](O)[C@H]4O)[C@@H]3[C@@]3(CO)O[C@@H]23)O[C@@H](C)[C@H](OC(=O)/C=C/c2ccccc2)[C@H]1OC(=O)/C=C/c1ccccc1`: the outcome in assay [1] and in assay [2] was “inactive [at 9.29 µM]” in each case.
As for `CC1(C)CC[C@@]2(C(=O)O[C@@H]3O[C@H](CO)[C@@H](O)[C@H](O)[C@H]3O)C(C1)C1=CCC3[C@@]4(C)CC[C@@H](O[C@@H]5O[C@H](C(=O)O)[C@@H](O[C@@H]6OC[C@@H](O)[C@H](O)[C@H]6O)[C@H](O[C@@H]6OC[C@](O)(CO)[C@H]6O)[C@H]5O)C(C)(C)C4CC[C@@]3(C)[C@]1(C)C[C@H]2O` (some centres undefined), the outcome in assay [1] and in assay [2] was “inactive [at 9.29 µM]” throughout.
Turning to `CC12CCC3c4ccc(OC5OC(C(=O)O)C(O)C(O)C5O)cc4CCC3C1CCC2O` (centres undefined), the Potency entry in assay [1] and in assay [2] was “inactive” throughout.
For the compound `COc1cc2occc2c(O[C@@H]2O[C@H](CO)[C@@H](O)[C@H](O)[C@H]2O)c1CCC(=O)O`, the Potency result in assay [1] and in assay [2] was “inactive” each time.
In the case of `CC(=O)OC/C=C(\C)C(CC1C(C)=C(OC(C)=O)C(=O)C2C(C)(C)C(O)CCC12C)OC(C)=O` (centres undefined), the Potency result in assay [1] and in assay [2] was “inactive” throughout.
As for `COc1cc2ncnc(Nc3cccc(Cl)c3F)c2cc1OC(=O)N1CCN(C)C[C@H]1C`, the Potency result in assay [1] and in assay [2] was “inactive” each time.
Turning to `CC1(O)CCCC2(C)C1CCC13CC(CO)C(CCC12)C3` (centres undefined), the Potency result in assay [1] and in assay [2] was “inactive” each time.
With `CC1=C(C(=O)OCc2ccccc2)C(c2ccc(-c3ccccc3)cc2)NC(=O)N1CCCCCC(=O)O` (centres undefined), the Potency result in assay [1] and in assay [2] was “inactive” in each case.
`C=C[C@H]1C(O[C@@H]2O[C@H](CO)[C@@H](O)[C@H](O)[C@H]2O)OC=C2C(=O)N3CCc4c([nH]c5ccccc45)C3CC21` (some centres undefined): the Potency result in assay [1] and in assay [2] was “inactive” in each case.
